# High-throughput results (PubChem)
# This is a sample that favours compounds with a hit; in the whole collection about 10% have one here.
# VP16 counter: VP16 counterscreen qHTS for inhibitors of ROR gamma transcriptional activity; Drosophila S2 Gal4-VP16 UAS-luciferase, luminescence, 20 h; Potency, µM (highest dose often 53.6 µM), usual class: inhibitors; actives 3.5% (n = 310,000);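 further: Gal4-VP16 expression switched on by copper sulfate through the metallothionein promoter; nearly all actives have a fitted effect of over 50% in size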
# MCF10A rereplic: A quantitative high throughput screen for small molecules that induce DNA re-replication in MCF 10a normal breast cells; AID 624296, 2012; actives 2.9% (n = 350,000); Potency, µM (doses to about 46.1 µM), most hits filed as activators; MCF 10A DNA re-replication, Hoechst nuclear intensity, 48 h; further: nearly all actives have a fitted effect of over 50% in size
# RORgamma inh: qHTS for inhibitors of ROR gamma transcriptional activity; Drosophila S2 Gal4-RORgamma UAS-luciferase reporter, 20 h; Potency, µM (doses to about 53.6 µM), hits mostly inhibitors; actives 5.4% (n = 310,000); further: nearly all actives have a fitted effect of over 60% in size
# Target sequence (P51450 whole entry, looked up, the tested form may be a part): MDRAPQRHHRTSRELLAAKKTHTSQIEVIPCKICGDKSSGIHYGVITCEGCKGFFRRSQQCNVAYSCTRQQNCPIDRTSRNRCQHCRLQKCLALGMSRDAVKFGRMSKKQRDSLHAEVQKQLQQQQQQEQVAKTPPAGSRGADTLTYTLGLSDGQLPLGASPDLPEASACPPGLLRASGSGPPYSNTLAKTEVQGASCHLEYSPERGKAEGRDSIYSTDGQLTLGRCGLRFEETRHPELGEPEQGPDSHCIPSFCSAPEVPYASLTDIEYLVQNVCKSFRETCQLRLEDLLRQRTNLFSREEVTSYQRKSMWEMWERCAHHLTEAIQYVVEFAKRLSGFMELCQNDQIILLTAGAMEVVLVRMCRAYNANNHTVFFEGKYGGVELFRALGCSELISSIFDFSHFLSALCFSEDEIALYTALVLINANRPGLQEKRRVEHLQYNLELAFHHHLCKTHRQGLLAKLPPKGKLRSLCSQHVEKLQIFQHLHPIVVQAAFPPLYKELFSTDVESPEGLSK
#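 Drosophila S2 cells stably expressing Gal4-DBD/mouse RORγ fusion under metallothionein promoter plus UAS-luciferase; compound 1 h, then 700 uM CuSO4 induction for 20 h at ambient temperature; inhibition read as reduced luminescence.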
# ELG1 repair inh: qHTS screen for small molecules that inhibit ELG1-dependent DNA repair in human embryonic kidney (HEK293T) cells expressing luciferase-tagged ELG1; HEK293T ELG1-luciferase reporter, luminescence, 16 h; DNA damage induced by 5-fluorouridine; Potency, µM (series often up to 46.1 µM), usual class: inhibitors; actives 2.3% (n = 330,000); further: nearly all actives have a fitted effect of over 55% in size
#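 DMSO vehicle served as the neutral condition. Each well held 2,000 cells given 5-fluorouridine plus compound; after 16 hr at 37 °C/5% CO2, ONE-Glo was added and luciferase measured 30 min later.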
# SW480 rerep: A quantitative high throughput screen for small molecules that induce DNA re-replication in SW480 colon adenocarcinoma cells. Potency, µM (doses to about 46.1 µM), actives largely listed as activators. actives 1.8% (n = 340,000). SW480 DNA re-replication, Hoechst DNA content imaging, 48 h; further: nearly all actives have a fitted effect of over 55% in size
#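 Image-based read-out: total Hoechst fluorescence of nuclei (405 nm excitation, 500-530 nm emission), with hits raising the fraction of high-intensity nuclei. SW480 colon cells incubated 48 hr with compounds at 37 C.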
# A number is an active result; i = inactive; ? = inconclusive; nt = not tested or not shown; [ ] = another dose, or the depositor's remark. The call rests on the fitted dose curve; in most records, active means well fitted curve in the direction sought with a large enough effect; inconclusive means small, poorly fitted or top-dose-only effect, or another doubt; inactive means no such curve, though single readings can be large; an effect the other way counts as inactive or inconclusive.
SMILES,VP16 counter,MCF10A rereplic,RORgamma inh,ELG1 repair inh,SW480 rerep
COCCNC(=O)c1cccc(OC2CCN(C(C)COc3ccccc3)CC2)c1 (configuration not stated),i,1.8µM,i,i,i
CCOC(=O)Nc1ccc2c(c1)N(C(=O)CCN1CCOCC1)c1ccccc1S2=O (configuration not stated),?,10µM,i,i,5.8µM
Cc1cccn2c(=O)c(C=O)c(Cl)nc12,?,?,14µM,?,?
CCCCCC(=O)/C=C/C=C\CCCCCCCC(=O)O,i,nt,i,nt,nt
Cc1ccc2nc(-c3ccccc3)cc(C(=O)N3CCN(S(=O)(=O)c4c(C)noc4C)CC3)c2c1,nt,?,nt,?,i
CS(=O)(=O)c1ccc(-c2sc3ccccc3c2C(=O)NCCCN2CCOCC2)cc1,nt,i,nt,?,i
CCOC(=O)COc1cc(-n2c(=S)[nH]c3cc(OC)c(OC)cc3c2=O)c(Cl)cc1Cl,?,23.1µM,?,i,i
CCOC(=O)c1[nH]c2ccccc2c1NC(=O)c1ccc(Br)o1,i,i,i,23.1µM,i
CCOC(=O)N1CCC(N2CCN(c3cc(C)ccc3C)CC2)CC1,i,i,i,?,i
CCOC(=O)c1cnc(-n2nc(C)cc2C)nc1NCCc1ccccc1,1.8µM,?,0.89µM,?,i
OC(CNc1ncnc2sccc12)c1ccccc1 (configuration not stated),6.31µM,?,?,?,i
Cc1cc(/C=N\NC(=O)CC(=O)NC2CCCCC2)c(C)n1-c1ccc(Cl)c(Cl)c1,i,i,i,i,i
CCCOP(=O)(c1ccc(N(C)C)cc1)C(O)c1ccc(N(C)C)cc1 (configuration not stated),i,i,i,i,i
C=C1CC[C@@H]2[C@](C)(CO)[C@H](O)CC[C@@]2(C)[C@@H]1/C=C/C1=CCOC1=O,i,i,i,i,i
O=[N+]([O-])c1ccc(OC(F)F)c(/C=N/n2cnnc2)c1,i,i,i,i,3.3µM
CCOc1cc(/C=C/c2ccc3cccc([N+](=O)[O-])c3n2)cc(Cl)c1O,i,i,?,8.2µM,i
O=C(NNC(=S)NC1CCCCC1)c1ccccc1O,i,i,14µM,?,?
Cc1ccc(C2=CC(c3ccc(N(C)C)cc3)n3nnnc3N2)cc1 (configuration not stated),?,23µM,i,i,?
CCOCC(=O)Nc1cc(C(=O)OC)ccc1C(=O)OC,i,i,i,i,i
O=S(=O)(Nc1nc2ccccc2nc1NCc1ccco1)c1ccc(Cl)cc1,11.2µM,?,i,i,i[9.22 µM]
COCCNc1nc(C)nc2c1nc(-c1ccccc1)n2C1CCN(Cc2ccccc2)C1 (configuration not stated),i,nt,i,nt,nt
O=C(NCC1CCCO1)c1cc2ccccc2cc1O (configuration not stated),nt,i,nt,?,i
COc1cc(CC(=O)NC2CCCc3ccccc32)cc(OC)c1OC (configuration not stated),i,i,i,i,i
Nc1ccc(/C=C/C(=O)c2ccco2)cc1,?,i,?,?,i
Cc1ccc(S(=O)(=O)N(Cc2ccccc2)c2ccccc2C(=O)N2CCCCC2)cc1,i,?,i,?,18µM
SMILES,VP16 counter,MCF10A rereplic,RORgamma inh,ELG1 repair inh,SW480 rerep
Cc1cc(C)nc(-n2nc(C)cc2NC(=O)c2cccc(S(=O)(=O)N(C)C)c2)n1,i,i,?,i,i
COc1ccc(C(=O)NN/C(C)=C/C(=O)c2ccccc2)cc1,5µM,i,6.3µM,i,i
CC(=O)c1cccc(NC(=O)c2cnn(-c3ccccc3)c2C)c1,2.24µM,i,3.55µM,?,i
Oc1ccc(-c2nc3ccc4ccccc4c3c3c2CCC3)cc1O,?,?,i,?,?
CC1Nc2ccc(C(=O)NC3CCCCC3)cc2NC1=O (configuration not stated),i,i,?,i,i
CC(=O)OC1CC[C@@]2(C)C(CCC3C2CC(=O)[C@@]2(C)C3CC3CC(C)=CC(=O)C32)C1 (some centres not stated),i,i,i,i,i
CCCCc1c(C)nn(-c2nnc3c4ccccc4n(C)c3n2)c1C,7.1µM,i,0.79µM,?,i
C=CCn1c(O)c(N=NC(=S)Nc2ccccc2C)c2cc(S(=O)(=O)N3CCOCC3)ccc21,2µM,i,0.501µM,i,?
NC(=O)N/N=C/c1ccc(-c2cccc(C(F)(F)F)c2)o1,i,4.6µM,i,i,i
COc1ccc(CNC(=O)CSc2nn3c(=O)c(C(C)(C)C)nnc3s2)cc1OC,i,i,3.5µM,i,i[1.84 µM]
Cc1cccc(-n2nc3c(c2NC(=O)c2ccc(Br)o2)CSC3)c1,i,i,3.2µM,i,i
COCC(C)OC(=O)C(C#N)c1nc2ccccc2nc1N1CCN(Cc2ccccc2)CC1 (configuration not stated),i,i,i,21µM,i
CCOc1ccc(C(C)(C)C)cc1S(=O)(=O)Nc1ccncc1,nt,i,nt,i,i
CNC1(c2nnnn2-c2ccccc2C)CCOC(C)(C)C1 (configuration not stated),i,i,i,?,i
Nc1ccc(-c2nc3ccc(N)cc3[nH]2)cc1,i,i,?,?,i
O=C(CC1C(=O)NCCN1C1CCCC1)NCc1cccc(OC(F)(F)F)c1 (configuration not stated),i,?,i,i,i
CC(C)CCOC(=O)C[N+](C)(C)CCOC1CC2CCC1(C)C2(C)C (configuration not stated),i,16.4µM,i,?,i
CCOC(=O)C1=C(C)NC(C)=C(C(=O)OCC)C1C(=O)OCC(=O)NCc1ccccc1,nt,i,nt,?,i
COC(=O)c1cccc(NC(=O)CSc2nc3cccnc3n2C)c1,?,i,i[10 µM],13µM,i
COc1ccc(/C=C/C(=O)c2ccccc2)cc1COc1ccccc1F,?,?,i,i,15µM
CC(C)(C)c1ccc(S(=O)(=O)/C=C\C#N)cc1,0.79µM,nt,0.63µM,nt,nt
CN(Cc1ccc2c(c1)OCO2)C(=O)c1cc(-c2ccccc2)c(N2CCOCC2)s1,nt,i,nt,?,i
CC(=O)N/C(=C\c1ccccc1)C(=O)OCC(=O)Nc1ccc(C)c(S(=O)(=O)N(C)C)c1,nt,i,nt,i,5.8µM
COc1ccccc1C1=Nn2c(nnc2-c2ccccc2O)SC1,i,nt,?,nt,nt
Clc1ccc(CNc2ccc(CNc3ncn[nH]3)cc2)cc1,i,i,i,i,i
COc1ccc(CNC(=O)C2CC(c3ccc(OC)cc3)=NO2)cc1 (configuration not stated),i,6.5µM,i,i,i
Cc1ccc(-n2ncc(Br)c(Br)c2=O)cc1,2.82µM,?,5.01µM,?,i
O=C(NCCS(=O)(=O)N1CCCCC1)c1ccc2c(c1)OCO2,nt,i,nt,i,i
O=C(CCc1nnc2n(Cc3ccc(F)cc3)c(=O)c3ccccc3n12)NCCN1CCOCC1,i,i,i,i,i
